# Results: PubChem BioAssay (NCI)
# This is part of a sample that, as a whole, favours compounds with a hit. Of some 83,000 tested, about 20% had one in any assay.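 Results are percent growth after 48 hours of single-concentration exposure. 100 means growth as in untreated cells, lower positive values show inhibition; negative values down to -100 show cell death.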 Unmarked numbers belong to inactive results. Calls of active or inactive are those of the source. How the source made its calls: active means growth percent below 10; inactive means the rest.
# Key:
# Assay in all cases: NCI-60 one-dose screen, 48 h (100 = growth as untreated, 0 = no growth, -100 = all killed)
# Settings in all cases: 10 µM
# 786-0 renal = tested on: 786-0 renal
# MALME-3M melanoma = tested on: MALME-3M melanoma
# MDA-MB-231 breast = tested on: MDA-MB-231 breast
# SF-268 CNS = tested on: SF-268 CNS
# SF-295 CNS = tested on: SF-295 CNS
# UACC-257 melanoma = tested on: UACC-257 melanoma
# UACC-62 melanoma = tested on: UACC-62 melanoma
# SK-MEL-28 melanoma = tested on: SK-MEL-28 melanoma
# SK-MEL-2 melanoma = tested on: SK-MEL-2 melanoma
# SN12C renal = tested on: SN12C renal
# TK-10 renal = tested on: TK-10 renal
# ACHN renal = tested on: ACHN renal
# CAKI-1 renal = tested on: CAKI-1 renal
# A498 renal = tested on: A498 renal
# OVCAR-8 ovarian = tested on: OVCAR-8 ovarian
# OVCAR-5 ovarian = tested on: OVCAR-5 ovarian
# IGROV1 ovarian = tested on: IGROV1 ovarian
# OVCAR-3 ovarian = tested on: OVCAR-3 ovarian
# HS 578T breast = tested on: HS 578T breast
# NCI/ADR-RES ovarian = tested on: NCI/ADR-RES ovarian
Structure (SMILES),growth (786-0 renal),growth (MALME-3M melanoma),growth (MDA-MB-231 breast),growth (SF-268 CNS),growth (SF-295 CNS),growth (UACC-257 melanoma),growth (UACC-62 melanoma),growth (SK-MEL-28 melanoma),growth (SK-MEL-2 melanoma),growth (SN12C renal),growth (TK-10 renal),growth (ACHN renal),growth (CAKI-1 renal),growth (A498 renal),growth (OVCAR-8 ovarian),growth (OVCAR-5 ovarian),growth (IGROV1 ovarian),growth (OVCAR-3 ovarian),growth (HS 578T breast),growth (NCI/ADR-RES ovarian)
Cn1cc(-c2nc(N)nnc2-c2c[nH]c3ccccc23)c2cc(Br)cnc21,28.4%,36.7%,16.3%,20.3%,15%,46%,21.1%,39.8%,24.7%,17.7%,64.2%,19.2%,11.9%,96.3%,5.76% (active),21.8%,23.2%,9.25% (active),40.7%,3.11% (active)
O=C(Nc1ccc(Oc2ncnc3scc(Nc4n[nH]c(=S)s4)c23)cc1)C1(C(=O)Nc2cccc(C(F)(F)F)c2)CC1,107%,95.8%,92.7%,102%,108%,110%,86.5%,108%,113%,108%,143%,95.6%,81.6%,122%,103%,87.9%,70%,104%,100%,104%
Cc1ccc(COc2ccc(NC(=O)Nc3ccc(Cl)c(C(F)(F)F)c3)cc2)cc1,89.4%,75.5%,90.2%,86.2%,67.7%,76.1%,60.5%,93.6%,85.3%,81.1%,77.9%,56.8%,61.7%,82.6%,80.4%,85%,79.2%,68.7%,86.7%,84.7%
COc1cc(-c2nc3ccc(C)cc3[nH]2)ccc1OCc1nnc(-c2ccccc2Br)o1,31.4%,66.8%,69.7%,79.3%,-0.44% (active),78.3%,92%,70.4%,85.2%,76.1%,116%,76.6%,66%,108%,63.3%,77.5%,90.3%,75.7%,62.2%,75%
COc1cc(C2CC(c3ccc(Oc4ccc(Cl)cc4)cc3)=NN2c2nc(-c3ccc(Cl)cc3)c(C#N)c(N3CCOCC3)n2)cc(OC)c1OC (stereo not given),98.8%,106%,100%,104%,107%,101%,91.2%,97.8%,106%,91.4%,96.1%,96.5%,79%,114%,104%,101%,106%,117%,104%,98.9%
Cc1ccc2c(c1)C(=O)/C(=C/c1ccc([N+](=O)[O-])cc1)S2,101%,97.8%,98.1%,96.4%,98.2%,101%,73.2%,109%,101%,93.4%,135%,102%,61.9%,114%,105%,82.9%,63.8%,103%,86%,95.3%
Fc1ccc(-c2csc(Nc3cccc(Nc4nc(-c5ccc(F)cc5)cs4)c3)n2)cc1,68.8%,83%,64.6%,57.9%,90.4%,74.6%,57.1%,76.4%,34.7%,47.2%,94.5%,51.8%,46.4%,78.3%,67.9%,65.5%,41.8%,57.5%,69.3%,63.7%
C#C[C@]1(O)CC[C@H]2[C@@H]3CC=C4c5sc(Nc6ccc(N(C)C)cc6)nc5CC[C@]4(C)[C@H]3CC[C@@]21C,-54.6% (active),-44.7% (active),-10.7% (active),11.7%,-58.7% (active),45.9%,-2.23% (active),-21.6% (active),-33.1% (active),12.1%,42.3%,-4.47% (active),2.6% (active),-42.4% (active),0.0481% (active),21.7%,9.97% (active),2.6% (active),-7.74% (active),9.68% (active)
O=C1S/C(=C\c2ccc([N+](=O)[O-])cc2)C(=O)N1CCN1CCCCC1,105%,118%,102%,112%,111%,112%,99.6%,109%,111%,98.5%,106%,103%,102%,126%,105%,114%,112%,116%,115%,109%
O=C(CC(=O)Nc1ccc(Oc2ncnc3scc(Nc4n[nH]c(=S)s4)c23)cc1)Nc1ccc(Br)cc1,109%,105%,101%,98.7%,112%,104%,82.2%,110%,98.8%,106%,146%,106%,88.8%,121%,102%,106%,106%,105%,96.7%,103%
COc1ccc(Cn2cc(C#N)c(N)c2C(C)=O)c(OC)c1,102%,108%,101%,103%,109%,109%,98.1%,109%,126%,96.4%,113%,101%,102%,97.8%,104%,112%,112%,105%,111%,102%
O=C(c1ccccc1)c1ccc2nc(-c3ccccc3Br)[nH]c2c1,-89.9% (active),-68.4% (active),-8.52% (active),-2.6% (active),11.2%,-59.1% (active),-47.5% (active),-26.7% (active),-93.9% (active),-42.8% (active),-77.7% (active),-98.2% (active),-92.8% (active),9.77% (active),12.6%,-65.8% (active),-58.9% (active),-80.3% (active),29%,0.18% (active)
COc1ccc(C(=O)COc2ccc(NC(=O)Nc3ccccc3)cc2)cc1,94%,85.3%,94.1%,91.6%,90.5%,93.8%,80%,102%,80.8%,91.1%,101%,98%,72.7%,104%,87.2%,98.7%,94.8%,104%,97.3%,86.4%
O=C(CN1CCN(c2ncnc3c2cnn3-c2ccccc2)CC1)Nc1ccc(Br)cc1,-61.7% (active),-54.4% (active),66.7%,58.8%,83%,58.7%,45.1%,72%,29.9%,39.1%,121%,-88.1% (active),-57% (active),90.9%,64.7%,78.2%,58.1%,60.6%,70.7%,56.1%
Cn1cc(-c2cc3nc(-c4c[nH]c5ccccc45)cc(N)n3n2)c2cc(Cl)ccc21,-85.7% (active),-90.8% (active),-69.4% (active),-44.6% (active),-90.9% (active),-90.4% (active),-85.8% (active),-99.4% (active),-95.8% (active),-85.7% (active),-91.8% (active),-100% (active),-98.7% (active),-82.9% (active),-86.1% (active),-86.4% (active),-64.5% (active),-80% (active),-22.2% (active),-48.5% (active)
Cc1ccc2sc3c(c2c1)Oc1nc[nH]c(=O)c1C3c1cccc(F)c1 (stereo not given),102%,98.7%,91.1%,104%,109%,101%,74.5%,110%,102%,89.5%,154%,97%,83.2%,129%,107%,108%,89.2%,114%,94.4%,100%
